In PubChem BioAssay (EPA / NIEHS) one finds outcome and AC50 data, which are given here for six molecules.

Records with an inconclusive call do not appear. Active and inactive are the calls of the source. Rule for the calls, unless noted: active = hit-call score of the fitted dose curve at least 0.9, where 1 is the maximum; inactive = score below 0.9.

Read-out in assay [1]: Monocyte Chemoattractant Protein-1 (MCP1), CCL2 (gene 6347)
As to the kind of experiment: BSK_LPS_MCP1: BioMAP Diversity Plus: LPS Assay for Monocyte Chemoattractant Protein-1 (MCP1) Biomarker Activity (AID 2283081).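 For AC50: secreted MCP-1 protein quantified by ELISA in culture supernatant.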 Particulars: primary human HUVEC with PBMC; actives raise or lower the signal. The method in brief:
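HUVEC plus PBMC co-culture (human primary cells, LPS system) exposed to test chemical for 24 h; MCP-1 measured by ELISA. Bidirectional curve fitting against DMSO baseline; parallel SRB total-protein staining flags overt cytotoxicity.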

Assay [2] can be described thus: BSK_LPS_PGE2: BioMAP Diversity Plus: LPS Assay for Prostaglandin E2 (PGE2) Biomarker Activity (AID 2283082). Particulars: primary human HUVEC with PBMC; actives raise or lower the signal. In a few lines: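 Endpoint derived from bidirectional curve fitting versus DMSO of ELISA-measured PGE2 in LPS-stimulated human primary vascular co-culture (HUVEC with PBMC) harvested at 24 h.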

Read-out in assay [3]: Macrophage colony-stimulating factor (MCSF), CSF1 (gene 1435)
Nature of the assay: BSK_LPS_MCSF: BioMAP Diversity Plus: LPS Assay for Macrophage colony-stimulating factor (MCSF) Biomarker Activity (AID 2283083). Particulars: primary human HUVEC with PBMC; actives raise or lower the signal. The method in brief:
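Human umbilical vein endothelial cells co-cultured with peripheral blood mononuclear cells were exposed to compound for 24 h. M-CSF levels were measured by ELISA, and bidirectional curve fitting used DMSO as the negative control and baseline.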

Read-out in assay [4]: Tissue Factor, F3 (gene 2152)
Nature of the assay: BSK_LPS_TissueFactor: BioMAP Diversity Plus: LPS Assay for Tissue Factor Biomarker Activity (AID 2283084). Particulars: primary human HUVEC with PBMC; actives raise or lower the signal. In a few lines: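 Human umbilical vein endothelial cells co-cultured with peripheral blood mononuclear cells were dosed and stimulated with LPS. Cell-surface CD142 was quantified by ELISA at 24 h. Activity was fitted bidirectionally against DMSO baseline.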

Read-out in assay [5]: Tumor necrosis factor (Homo sapiens) (UniProt P01375)
Nature of the assay: BSK_LPS_TNFa: BioMAP Diversity Plus: LPS Assay for Tumour Necrosis Factor alpha (TNFa) Biomarker Activity (AID 2283085). Particulars: primary human HUVEC with PBMC; actives raise or lower the signal. The method in brief:
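Primary human vascular co-culture of HUVEC and PBMC; TNFa ELISA 24 h after treatment, analysed as increase or decrease relative to DMSO control.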

Read-out in assay [6]: Vascular cell adhesion molecule 1 (VCAM1), VCAM1 (gene 7412)
Nature of the assay: BSK_LPS_VCAM1: BioMAP Diversity Plus: LPS Assay for Vascular cell adhesion molecule 1 (VCAM1) Biomarker Activity (AID 2283086). Particulars: primary human HUVEC with PBMC; actives raise or lower the signal. In a few lines: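 Primary human vascular co-culture (umbilical vein endothelium plus PBMC) stimulated with LPS received chemical; 24 h later VCAM-1 was read by ELISA. Overt cytotoxicity was assessed by sulforhodamine B staining of parallel cultures at the same time point.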

Read-out in another assay: CD38, CD38 (gene 952)
Nature of the assay: BSK_SAg_CD38: BioMAP Diversity Plus: SAg Assay for CD38 Biomarker Activity (AID 2283087). The note with it: primary human HUVEC with PBMC; actives raise or lower the signal. In a few lines: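 Fluorescence ELISA of cell-surface CD38 served as the read-out, with either increase or decrease fitted against DMSO controls. Cells were a human umbilical vein endothelium plus PBMC co-culture under SEB/TSST-1 stimulation, measured 24 h after dosing.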

Read-out in the next assay: CD40, CD40 (gene 958)
Nature of the assay: BSK_SAg_CD40: BioMAP Diversity Plus: SAg Assay for CD40 Biomarker Activity (AID 2283088). The note with it: primary human HUVEC with PBMC; actives raise or lower the signal. In a few lines: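 Human umbilical vein endothelial cells co-cultured with PBMC; CD40 levels measured by ELISA with fluorescence read-out 24 h after chemical dosing. Gain or loss of signal fitted bidirectionally against DMSO baseline.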

Read-out in a further assay: CD69, CD69 (gene 969)
As to the kind of experiment: BSK_SAg_CD69: BioMAP Diversity Plus: SAg Assay for CD69 Biomarker Activity (AID 2283089).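 For AC50: cell surface CD69 protein quantified by ELISA with fluorescence detection.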 Particulars: primary human HUVEC with PBMC; actives raise or lower the signal. In a few lines: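 Values derive from bidirectional fitting relative to DMSO vehicle. Cells: umbilical vein endothelium plus peripheral blood mononuclear cells, treated 24 h before fluorescent ELISA for CD69.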

Read-out in assay [7]: Monocyte Chemoattractant Protein-1 (MCP1), CCL2 (gene 6347)
As to the kind of experiment: BSK_SAg_MCP1: BioMAP Diversity Plus: SAg Assay for Monocyte Chemoattractant Protein-1 (MCP1) Biomarker Activity (AID 2283090). Particulars: primary human HUVEC with PBMC; actives raise or lower the signal. In a few lines:
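MCP-1 levels in the endothelial–PBMC SAg co-culture were quantified by ELISA at 24 h post-dosing; both increases and decreases versus DMSO scored. Cytotoxicity monitored by SRB total protein in parallel cultures.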

Read-out in assay [8]: E-selectin (Homo sapiens) (UniProt P16581)
As to the kind of experiment: BSK_SAg_Eselectin: BioMAP Diversity Plus: SAg Assay for Eselectin Biomarker Activity (AID 2283091). The note with it: primary human HUVEC with PBMC; actives raise or lower the signal. The method in brief:
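HUVEC co-cultured with PBMC, compound dosed then read at 24 h; E-selectin measured by ELISA. Activity fitted bidirectionally against DMSO as negative control and baseline.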

Read-out in assay [9]: Monokine induced gamma interferon (MIG), CXCL9 (gene 4283)
Nature of the assay: BSK_SAg_MIG: BioMAP Diversity Plus: SAg Assay for Monokine induced gamma interferon (MIG) Biomarker Activity (AID 2283092). The note with it: primary human HUVEC with PBMC; actives raise or lower the signal. In a few lines: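 Values reflect bidirectional fitting of ELISA-measured MIG against DMSO vehicle, taken 24 h after dosing of a co-culture of human umbilical vein endothelial cells and peripheral blood mononuclear cells.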

Assay [10] in a line: BSK_SAg_PBMCCytotoxicity: PBMC Cytotoxicity Assessment in the BioMAP Diversity Plus: SAg Assay (AID 2283093).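 For AC50: PBMC superantigen activated with SEB plus TSST-1 one hour after compound addition.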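 Note: PBMC viability measured as Alamar Blue reduction fluorescence at 546/580 nm; fitted both ways against DMSO so a hit may be loss or gain of signal.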 Particulars: primary human HUVEC with PBMC. The method in brief: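 Human umbilical vein endothelial cells co-cultured with PBMC; PBMC (75,000/well) pre-treated with compound 1 h, then activated with SEB and TSST-1 (20 ng/mL final each) for 90 h. Alamar Blue added 6 h, fluorescence 546/580 nm; bidirectional fit versus DMSO.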

Read-out in assay [11]: Interleukin-8 (IL8), CXCL8 (gene 3576)
Nature of the assay: BSK_SAg_IL8: BioMAP Diversity Plus: SAg Assay for Interleukin-8 (IL8) Biomarker Activity (AID 2283094). The note with it: primary human HUVEC with PBMC; actives raise or lower the signal. In a few lines: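 In this co-culture of human umbilical vein endothelium with peripheral blood mononuclear cells, IL-8 is assayed by ELISA at 24 h. DMSO serves as baseline for bidirectional curve fitting.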

The nature of assay [12]: BSK_SAg_Proliferation: Cell Proliferation Assessment in the BioMAP Diversity Plus: SAg Assay (AID 2283095).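 Note: relative cell number as total protein by SRB absorbance in sub-confluent culture.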 Particulars: primary human HUVEC with PBMC. The method in brief:
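Readout is SRB-stained protein (560 nm) in a primary human HUVEC and PBMC co-culture; sub-confluent cultures are read at 96 h. Activity is fitted bidirectionally using DMSO as baseline.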

The nature of assay [13]: BSK_SAg_SRB: Viability Assessment in the BioMAP Diversity Plus: SAg Assay (AID 2283096).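 Note: cells read one day after compound addition; hits may be either gain or loss of signal compared with DMSO.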 The note with it: primary human HUVEC with PBMC. The method in brief: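 Endothelial/PBMC primary human co-culture; compound 24 h; fix 10% TCA, stain 0.1% SRB, A560; protein content as cytotoxicity proxy; bidirectional curve fit, DMSO = baseline.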
Assay [14] addresses Cytochrome P450 3A4 (Homo sapiens) (UniProt P08684). As to the kind of experiment: NVS_ADME_hCYP3A4: NovaScreen (NVS) CYP450-related Enzyme Activity (ADME) Assay for human CYP3A4 (AID 2283110; active = hit-call score of the fitted dose curve at least 0.9, where 1 is the maximum). The method in brief: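 Cell-free assay using insect-cell-expressed human CYP3A4 with a fluorogenic substrate; fluorescence intensity was read 0.33 hour after dosing. Loss of signal relative to acetonitrile vehicle indicated inhibition. Primary single-concentration screen at 10 uM, in duplicate, then concentration series.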

The target in assay [15] is human CYP2D6, CYP2D6 (gene 1565) (UniProt P10635). As to the kind of experiment: NVS_ADME_hCYP2D6: NovaScreen (NVS) CYP450-related Enzyme Activity (ADME) Assay for human CYP2D6 (AID 2283107; active = hit-call score of the fitted dose curve at least 0.9, where 1 is the maximum). The method in brief: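 Cell-free assay using recombinant enzyme expressed in insect cells, with fluorescence-intensity readout of enzyme activity 1 hour after chemical dosing. Loss of signal versus acetonitrile negative control indicates inhibition. Primary screen ran in duplicate at 10 uM; actives were retested in concentration series.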
Sequence of human CYP2D6, CYP2D6 (gene 1565) (P10635 whole entry, looked up): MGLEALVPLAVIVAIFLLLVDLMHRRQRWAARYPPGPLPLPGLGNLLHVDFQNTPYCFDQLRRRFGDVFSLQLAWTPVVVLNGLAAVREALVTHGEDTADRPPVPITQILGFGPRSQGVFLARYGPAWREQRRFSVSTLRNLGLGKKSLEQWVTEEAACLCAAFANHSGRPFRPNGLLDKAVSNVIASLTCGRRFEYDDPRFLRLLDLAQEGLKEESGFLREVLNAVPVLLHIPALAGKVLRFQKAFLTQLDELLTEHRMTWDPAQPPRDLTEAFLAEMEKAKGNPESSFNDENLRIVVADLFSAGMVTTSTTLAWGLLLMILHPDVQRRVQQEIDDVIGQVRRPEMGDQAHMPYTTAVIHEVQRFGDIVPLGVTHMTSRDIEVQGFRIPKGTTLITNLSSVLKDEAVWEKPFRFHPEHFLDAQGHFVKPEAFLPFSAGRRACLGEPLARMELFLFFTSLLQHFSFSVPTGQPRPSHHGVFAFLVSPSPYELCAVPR

Assay [16] has as its target Cytochrome P450 2C19 (Homo sapiens) (UniProt P33261). As to the kind of experiment: NVS_ADME_hCYP2C19: NovaScreen (NVS) CYP450-related Enzyme Activity (ADME) Assay for human CYP2C19 (AID 2283113; active = hit-call score of the fitted dose curve at least 0.9, where 1 is the maximum;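 note: potency for inhibition seen as loss of fluorescent signal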). In a few lines:
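Cell-free assay of recombinant human CYP2C19 expressed in insect cells, with a fluorogenic substrate; fluorescence intensity read 1 hour after dosing. Loss of signal relative to acetonitrile negative control indicates inhibition. Primary screen at 10 uM in duplicate, then concentration series.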

Sequence of Tumor necrosis factor (Homo sapiens) (P01375 whole entry, looked up): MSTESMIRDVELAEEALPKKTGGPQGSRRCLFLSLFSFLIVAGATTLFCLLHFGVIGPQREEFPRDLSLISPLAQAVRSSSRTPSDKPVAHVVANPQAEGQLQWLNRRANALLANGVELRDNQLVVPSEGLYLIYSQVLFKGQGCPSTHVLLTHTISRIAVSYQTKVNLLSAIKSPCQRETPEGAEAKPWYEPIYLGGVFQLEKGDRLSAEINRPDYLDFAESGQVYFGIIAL
Sequence of E-selectin (Homo sapiens) (P16581 whole entry, looked up): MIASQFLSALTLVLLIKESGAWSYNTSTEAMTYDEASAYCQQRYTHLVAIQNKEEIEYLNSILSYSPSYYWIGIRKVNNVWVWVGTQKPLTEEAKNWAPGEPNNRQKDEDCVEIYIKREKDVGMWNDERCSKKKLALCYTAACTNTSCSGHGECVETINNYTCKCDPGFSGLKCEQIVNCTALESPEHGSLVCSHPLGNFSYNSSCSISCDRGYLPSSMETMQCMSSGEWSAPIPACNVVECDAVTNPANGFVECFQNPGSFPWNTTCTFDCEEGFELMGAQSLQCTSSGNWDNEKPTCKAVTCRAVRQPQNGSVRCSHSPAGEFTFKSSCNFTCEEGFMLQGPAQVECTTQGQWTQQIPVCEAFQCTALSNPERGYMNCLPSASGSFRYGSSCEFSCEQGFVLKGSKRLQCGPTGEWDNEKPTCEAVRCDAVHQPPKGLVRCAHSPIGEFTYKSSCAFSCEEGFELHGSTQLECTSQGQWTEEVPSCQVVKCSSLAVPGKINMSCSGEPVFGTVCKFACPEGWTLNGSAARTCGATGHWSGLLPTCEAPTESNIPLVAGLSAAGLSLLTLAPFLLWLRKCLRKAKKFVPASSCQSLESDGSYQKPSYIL
Sequence of Cytochrome P450 3A4 (Homo sapiens) (P08684 whole entry, looked up): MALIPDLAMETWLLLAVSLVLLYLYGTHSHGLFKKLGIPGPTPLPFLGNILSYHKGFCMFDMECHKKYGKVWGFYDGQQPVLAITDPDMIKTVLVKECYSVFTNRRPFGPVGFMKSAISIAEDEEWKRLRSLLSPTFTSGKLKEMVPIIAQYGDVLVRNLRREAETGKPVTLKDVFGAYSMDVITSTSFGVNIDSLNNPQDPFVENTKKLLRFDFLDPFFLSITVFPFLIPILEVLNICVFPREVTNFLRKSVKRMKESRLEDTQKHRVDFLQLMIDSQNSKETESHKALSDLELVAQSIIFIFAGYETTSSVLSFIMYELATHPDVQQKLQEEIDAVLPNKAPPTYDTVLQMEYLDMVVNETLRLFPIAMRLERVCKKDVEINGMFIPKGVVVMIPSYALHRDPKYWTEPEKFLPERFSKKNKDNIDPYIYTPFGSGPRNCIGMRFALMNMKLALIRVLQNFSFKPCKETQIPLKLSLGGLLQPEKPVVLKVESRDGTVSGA

Take `CCCCCCCOC(=O)c1ccccc1C(=O)OCCCCCCC`: the result in assay [1], in assay [2], in assay [3], in assay [4], in assay [5] and in assay [6] was inactive. The outcome with CD38, CD38 (gene 952) is “inactive”; with CD40, CD40 (gene 958), “inactive”; in the assay with CD69, CD69 (gene 969), “inactive”; in assay [7], “inactive”; in assay [8], “inactive”; in assay [9], “inactive”. Also, the result in assay [11], in assay [12] and in [13] was inactive. The AC50 in assay [10] was 3.28 µM (active).
With `CCN(CC)c1ccc2c(C)cc(=O)oc2c1`, the outcome in assay [1] was “inactive”; in assay [3], “inactive”; in [4] it was “inactive”; in assay [5], “inactive”; in assay [6] it was “inactive”; with CD40, CD40 (gene 958) it was “inactive”. For the same molecule, the outcome with CD69, CD69 (gene 969) is “inactive”; in assay [7], “inactive”; in assay [8] it was “inactive”; in assay [9], “inactive”; in assay [10], “inactive”; in assay [11], “inactive”. For the same molecule, the result in [12], in assay [13] and in assay [14] was inactive. Also, the AC50 in assay [2] is 6.52 µM (active).
Regarding `O=P(O)(O)OCCC(F)(F)C(F)(F)C(F)(F)C(F)(F)C(F)(F)C(F)(F)F`, the result in assay [1], in assay [2], in assay [3], in assay [4], in assay [5] and in assay [6] was inactive. Moreover, the outcome with CD40, CD40 (gene 958) was “inactive”; in the assay with CD69, CD69 (gene 969), “inactive”; in assay [7], “inactive”; in assay [8], “inactive”; in assay [9] it was “inactive”; in assay [10], “inactive”. Also, the result in [11], in assay [12] and in [13] was inactive.
As to `CCCCCCCCCCCCCCCC[N+](C)(C)Cc1ccccc1`, the AC50 in assay [1] was 11.4 µM (active); in [3], 1.74 µM (active); in assay [4], 10.7 µM (active); in [5], 3.79 µM (active); in assay [6], 3.77 µM (active); with CD38, CD38 (gene 952), 13 µM (active). Moreover, the AC50 was 14.7 µM (active) with CD40, CD40 (gene 958); 12.4 µM (active) with CD69, CD69 (gene 969); 2.97 µM (active) in assay [7]; 20 µM (active) in assay [8]; 2.96 µM (active) in assay [9]; 1.17 µM (active) in [10]. Moreover, the AC50 in assay [11] was 10 µM (active); in [12], 0.456 µM (active); in [13], 5.21 µM (active); in assay [15], 0.401 µM (active); in [16] it was 5 µM (active). Moreover, in assay [2], the outcome was inactive.
`FC(F)(F)C(F)(F)C(F)(F)CI`: the outcome in assay [1], in [2], in assay [3], in assay [4], in [5] and in assay [6] was inactive. Also, the outcome in the assay with CD40, CD40 (gene 958) is “inactive”; in the assay with CD69, CD69 (gene 969) it was “inactive”; in [7], “inactive”; in [8], “inactive”; in [9], “inactive”; in assay [10] it was “inactive”. Also, the outcome in [11], in [12] and in assay [13] was inactive.
Take `O=S(=O)(OCCOC(F)(F)F)C(F)(F)F`: the result in assay [1], in [2], in assay [3], in [4], in assay [5] and in assay [6] was inactive. Moreover, the outcome with CD40, CD40 (gene 958) is “inactive”; with CD69, CD69 (gene 969) it was “inactive”; in assay [7], “inactive”; in assay [8], “inactive”; in assay [9], “inactive”; in [10] it was “inactive”. For the same molecule, the result in [11], in assay [12] and in assay [13] was inactive.
